# In the supplement of paper PMC4466140:
# Tests used:
# Experiment in all cases: SPOT peptide array binding signal intensity (averaged, normalized) (arbitrary units (background-subtracted, floor 0; scale differs between SH3 domains)); higher = stronger binding of the SH3 domain to the peptide
# AgAbp1 = biological target: AgAbp1
# How it was run: (§1)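 GST-SH3 fusions from four yeast species, purified on glutathione Sepharose, were incubated at 10 μg/ml overnight at 4°C on membranes of synthetic 15-mer peptides in which cysteines were replaced with serines. Binding signal is the normalized, background-subtracted spot intensity averaged over replicates, in domain-specific arbitrary units.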
# AgBbc1 = biological target: AgBbc1
# How it was run: as §1
# AgBem1-D1 = biological target: AgBem1-D1
# How it was run: as §1
# AgBzz1-D1 = biological target: AgBzz1-D1
# How it was run: as §1
# AgBzz1-D2 = biological target: AgBzz1-D2
# How it was run: as §1
# AgCyk3 = biological target: AgCyk3
# How it was run: as §1
# AgFus1 = biological target: AgFus1
# How it was run: as §1
# AgHof1 = biological target: AgHof1
# How it was run: as §1
# AgHse1 = biological target: AgHse1
# How it was run: as §1
# AgLsb1 = biological target: AgLsb1
# How it was run: as §1
# AgLsb4 = biological target: AgLsb4
# How it was run: as §1
# AgMyo5 = biological target: AgMyo5
# How it was run: as §1
# AgNbp2 = biological target: AgNbp2
# How it was run: as §1
# AgRvs167 = biological target: AgRvs167
# How it was run: as §1
# AgSho1 = biological target: AgSho1
# How it was run: as §1
# AgSla1-D1-D2 = biological target: AgSla1-D1-D2
# How it was run: as §1
# AgSla1-D3 = biological target: AgSla1-D3
# How it was run: as §1
# CaAbp1-D1 = biological target: CaAbp1-D1
# How it was run: as §1
# CaAbp1-D2 = biological target: CaAbp1-D2
# How it was run: as §1
# CaBbc1 = biological target: CaBbc1
# How it was run: as §1
# CaBem1-D1 = biological target: CaBem1-D1
# How it was run: as §1
# CaBzz1-D1 = biological target: CaBzz1-D1
# How it was run: as §1
# CaBzz1-D2 = biological target: CaBzz1-D2
# How it was run: as §1
# CaCyk3 = biological target: CaCyk3
# How it was run: as §1
# CaFus1 = biological target: CaFus1
# How it was run: as §1
# CaHof1 = biological target: CaHof1
# How it was run: as §1
# CaHse1 = biological target: CaHse1
# How it was run: as §1
# CaLsb1 = biological target: CaLsb1
# How it was run: as §1
# CaLsb4 = biological target: CaLsb4
# How it was run: as §1
# CaMyo5 = biological target: CaMyo5
# How it was run: as §1
# CaNbp2 = biological target: CaNbp2
# How it was run: as §1
# CaRvs167 = biological target: CaRvs167
# How it was run: as §1
# CaRvs167-3 = biological target: CaRvs167-3
# How it was run: as §1
# CaSho1 = biological target: CaSho1
# How it was run: as §1
# CaSla1-D1-D2 = biological target: CaSla1-D1-D2
# How it was run: as §1
# CaSla1-D3 = biological target: CaSla1-D3
# How it was run: as §1
# ScAbp1 = biological target: ScAbp1
# How it was run: as §1
# ScBbc1 = biological target: ScBbc1
# How it was run: as §1
# ScBem1-D1 = biological target: ScBem1-D1
# How it was run: as §1
# ScBzz1-D1 = biological target: ScBzz1-D1
# How it was run: as §1
# ScBzz1-D2 = biological target: ScBzz1-D2
# How it was run: as §1
# ScCyk3 = biological target: ScCyk3
# How it was run: as §1
# ScFus1 = biological target: ScFus1
# How it was run: as §1
# ScHof1 = biological target: ScHof1
# How it was run: as §1
# ScHse1 = biological target: ScHse1
# How it was run: as §1
# ScLsb1 = biological target: ScLsb1
# How it was run: as §1
# ScLsb2 = biological target: ScLsb2
# How it was run: as §1
# ScLsb3 = biological target: ScLsb3
# How it was run: as §1
# ScLsb4 = biological target: ScLsb4
# How it was run: as §1
# ScMyo3 = biological target: ScMyo3
# How it was run: as §1
# ScMyo5 = biological target: ScMyo5
# How it was run: as §1
# ScNbp2 = biological target: ScNbp2
# How it was run: as §1
# ScPex13 = biological target: ScPex13
# How it was run: as §1
# ScRvs167 = biological target: ScRvs167
# How it was run: as §1
# ScSho1 = biological target: ScSho1
# How it was run: as §1
# ScSla1-D1-D2 = biological target: ScSla1-D1-D2
# How it was run: as §1
# ScSla1-D3 = biological target: ScSla1-D3
# How it was run: as §1
# SpAbp1-D1 = biological target: SpAbp1-D1
# How it was run: as §1
# SpBbc1 = biological target: SpBbc1
# How it was run: as §1
# SpBzz1-D1 = biological target: SpBzz1-D1
# How it was run: as §1
# SpBzz1-D2 = biological target: SpBzz1-D2
# How it was run: as §1
# SpCyk3 = biological target: SpCyk3
# How it was run: as §1
# SpHof1 = biological target: SpHof1
# How it was run: as §1
# SpHof1-2 = biological target: SpHof1-2
# How it was run: as §1
# SpHof1-3 = biological target: SpHof1-3
# How it was run: as §1
# SpHse1 = biological target: SpHse1
# How it was run: as §1
# SpLsb1 = biological target: SpLsb1
# How it was run: as §1
# SpLsb4 = biological target: SpLsb4
# How it was run: as §1
# SpMyo1 = biological target: SpMyo1
# How it was run: as §1
# SpNbp2 = biological target: SpNbp2
# How it was run: as §1
# SpPex13 = biological target: SpPex13
# How it was run: as §1
# SpRvs167 = biological target: SpRvs167
# How it was run: as §1
# SpSla1-D1-D2 = biological target: SpSla1-D1-D2
# How it was run: as §1
# SpSla1-D3 = biological target: SpSla1-D3
# How it was run: as §1
binder,measurement,setting,value
PSRRAPLQLPQLVNK,SPOT peptide array binding signal intensity,AgAbp1,15
same,SPOT peptide array binding signal intensity,AgBbc1,8.5
same,SPOT peptide array binding signal intensity,AgBem1-D1,26
same,SPOT peptide array binding signal intensity,AgBzz1-D1,13
same,SPOT peptide array binding signal intensity,AgBzz1-D2,35
same,SPOT peptide array binding signal intensity,AgCyk3,≤ 0
same,SPOT peptide array binding signal intensity,AgFus1,≤ 0
same,SPOT peptide array binding signal intensity,AgHof1,36.5
same,SPOT peptide array binding signal intensity,AgHse1,≤ 0
same,SPOT peptide array binding signal intensity,AgLsb1,214
same,SPOT peptide array binding signal intensity,AgLsb4,≤ 0
same,SPOT peptide array binding signal intensity,AgMyo5,≤ 0
same,SPOT peptide array binding signal intensity,AgNbp2,3
same,SPOT peptide array binding signal intensity,AgRvs167,≤ 0
same,SPOT peptide array binding signal intensity,AgSho1,≤ 0
same,SPOT peptide array binding signal intensity,AgSla1-D1-D2,6
same,SPOT peptide array binding signal intensity,AgSla1-D3,1.5
same,SPOT peptide array binding signal intensity,CaAbp1-D1,89.5
same,SPOT peptide array binding signal intensity,CaAbp1-D2,52
same,SPOT peptide array binding signal intensity,CaBbc1,279
same,SPOT peptide array binding signal intensity,CaBem1-D1,11.5
same,SPOT peptide array binding signal intensity,CaBzz1-D1,130
same,SPOT peptide array binding signal intensity,CaBzz1-D2,41.8
same,SPOT peptide array binding signal intensity,CaCyk3,3
same,SPOT peptide array binding signal intensity,CaFus1,23.5
same,SPOT peptide array binding signal intensity,CaHof1,≤ 0
same,SPOT peptide array binding signal intensity,CaHse1,≤ 0
same,SPOT peptide array binding signal intensity,CaLsb1,≤ 0
same,SPOT peptide array binding signal intensity,CaLsb4,17
same,SPOT peptide array binding signal intensity,CaMyo5,≤ 0
same,SPOT peptide array binding signal intensity,CaNbp2,324
same,SPOT peptide array binding signal intensity,CaRvs167,6
same,SPOT peptide array binding signal intensity,CaRvs167-3,≤ 0
same,SPOT peptide array binding signal intensity,CaSho1,6
same,SPOT peptide array binding signal intensity,CaSla1-D1-D2,21
same,SPOT peptide array binding signal intensity,CaSla1-D3,≤ 0
same,SPOT peptide array binding signal intensity,ScAbp1,13
same,SPOT peptide array binding signal intensity,ScBbc1,11.5
same,SPOT peptide array binding signal intensity,ScBem1-D1,11
same,SPOT peptide array binding signal intensity,ScBzz1-D1,12
same,SPOT peptide array binding signal intensity,ScBzz1-D2,10
same,SPOT peptide array binding signal intensity,ScCyk3,≤ 0
same,SPOT peptide array binding signal intensity,ScFus1,≤ 0
same,SPOT peptide array binding signal intensity,ScHof1,0.5
same,SPOT peptide array binding signal intensity,ScHse1,35.5
same,SPOT peptide array binding signal intensity,ScLsb1,123
same,SPOT peptide array binding signal intensity,ScLsb2,5
same,SPOT peptide array binding signal intensity,ScLsb3,86
same,SPOT peptide array binding signal intensity,ScLsb4,≤ 0
same,SPOT peptide array binding signal intensity,ScMyo3,≤ 0
same,SPOT peptide array binding signal intensity,ScMyo5,1.5
same,SPOT peptide array binding signal intensity,ScNbp2,17
same,SPOT peptide array binding signal intensity,ScPex13,≤ 0
same,SPOT peptide array binding signal intensity,ScRvs167,5.67
same,SPOT peptide array binding signal intensity,ScSho1,35
same,SPOT peptide array binding signal intensity,ScSla1-D1-D2,394
same,SPOT peptide array binding signal intensity,ScSla1-D3,32
same,SPOT peptide array binding signal intensity,SpAbp1-D1,59
same,SPOT peptide array binding signal intensity,SpBbc1,≤ 0
same,SPOT peptide array binding signal intensity,SpBzz1-D1,134
same,SPOT peptide array binding signal intensity,SpBzz1-D2,≤ 0
same,SPOT peptide array binding signal intensity,SpCyk3,≤ 0
same,SPOT peptide array binding signal intensity,SpHof1,7.75
same,SPOT peptide array binding signal intensity,SpHof1-2,1.25
same,SPOT peptide array binding signal intensity,SpHof1-3,89.8
same,SPOT peptide array binding signal intensity,SpHse1,≤ 0
same,SPOT peptide array binding signal intensity,SpLsb1,45.2
same,SPOT peptide array binding signal intensity,SpLsb4,2
same,SPOT peptide array binding signal intensity,SpMyo1,0.5
same,SPOT peptide array binding signal intensity,SpNbp2,3
same,SPOT peptide array binding signal intensity,SpPex13,≤ 0
same,SPOT peptide array binding signal intensity,SpRvs167,1.67
same,SPOT peptide array binding signal intensity,SpSla1-D1-D2,≤ 0
same,SPOT peptide array binding signal intensity,SpSla1-D3,≤ 0
